“And” between values parts separate entries of the source, which are not always exact repeats. Equal entries are not always repeated. Results filed as inconclusive are left out. The source made the active and inactive calls. Unless noted, calls come from the whole dose curve; as a rule, active = well fitted curve in either direction with a large enough effect (not every such curve was filed as active); inconclusive = small, poorly fitted or top-dose-only effect, or another doubt; inactive = flat fitted curve, though single readings scatter.
How the values were obtained:
[1] = AP1 Signaling Pathway (AID 357);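 note: ME-180 reporter cells stimulated with EGF at its EC50 level; % is set by controls: 0 for no effect and ±100 for the full control effect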
Outline: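 AP-1-bla ME-180 cells, Opti-MEM + 0.5% dialyzed FBS, plated overnight 37 °C. Cpd titration + EC50 EGF, 5 h 37 °C. CCF4 2.5 h RT; ex 405, em 460/530 ratio → %activity, AC50.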

[2] = NFAT Signaling Pathway (AID 444); conditions: Jurkat NFAT-bla M1, carbachol, beta-lactamase ratio, 5 h;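 note: carbachol stimulus at about its EC50 of 1 µM final; % is set by controls: 0 for no effect and ±100 for the full control effect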
Outline: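 Jurkat cells with NFAT-driven β-lactamase reporter and co-expressed M1 receptor, stimulated with carbachol (final 1 uM, ~EC50), compound titration, 5 h at 37 °C. CCF4 loaded 1 h at RT; 460/530 nm ratio gave %activity and AC50.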

[3] = Stat Signaling Pathway (AID 446);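 note: ME-180 cervical cancer cells given 40 pM IL-6 alongside compound; SIE-controlled beta-lactamase reporter measured as 460/530 nm FRET emission ratio; % is set by controls: 0 for no effect and ±100 for the full control effect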
Outline: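 IL-6/STAT signaling read in ME-180 cells via an SIE beta-lactamase reporter. Stimulus was 40 pM IL-6 (its AC50) for 5 hrs, so both activation and inhibition register.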

[4] = target: Glucocorticoid receptor (Homo sapiens) (UniProt P04150); assay: GR-GFP Redistribution (AID 450;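 active = compounds whose dose series gives a full or clear partial fitted curve of increased nuclear translocation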; note: potency is the fitted concentration of half-maximal effect); conditions: U2OS GR-GFP nuclear translocation, laser cytometry, 2 h
[5] = target: Glucocorticoid receptor (Homo sapiens) (UniProt P04150); assay: GR-EFC Redistribution (AID 451; calls by dose curve; note: potency is the fitted concentration of half-maximal effect); conditions: CHO-K1 GR-EFC translocation, beta-gal luminescence, 2 h
Outline: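 CHO-K1 cells expressing nuclear EA and GR-ED fragments of b-gal; compounds titrated up to 46 uM final, 2 h at 37 C. GR nuclear translocation read as complemented b-gal luminescence after 1 h RT detection.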

[6] = target: Mitogen-activated protein kinase 10 (Mus musculus) (UniProt Q61831); assay: JNK3 AlphaScreen Assay (AID 530);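 note: kinase came from lysate of stimulated human HepG2 cells; signal reports phosphorylation of biotinylated GST-cJun 1-79 at Ser73 with 10 µM ATP; % is set by controls: 0 for no effect and ±100 for the full control effect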
Outline: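 Pre-activated (IL-1β/TNFα) JNK3 in HepG2 lysates phosphorylates biotin-GST-cJun(1-79), 10 uM ATP; anti-phospho-cJun(Ser73) AlphaScreen read at room temperature, pH 7.6 Tris buffer. Compounds pre-incubated 15 min as titrations.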

[7] = qHTS Assay for Lipid Storage Modulators (AID 1519; calls by dose curve); conditions: Drosophila S3 cells, BODIPY lipid droplet/cell ratio, laser cytometry, cells loaded with oleic acid
Outline: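 Cells seeded at 5,000 per well were treated with compounds over a concentration series and loaded with oleic acid (400 uM, as added). Lipid droplet fluorescence (488 nm excitation, 500-530 nm channel) was read by laser-scanning cytometry and normalized to 20 uM Triacsin C.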

[8] = target: 3',5'-cyclic-AMP phosphodiesterase 4B (Homo sapiens) (UniProt Q07343); assay: qHTS Assay for Inhibitors of PDE-IV (AID 607; active = well fitted activation curve with a large enough effect in the main read-out, with a control signal flat, not every such curve was filed as active; note: % of control where 0% means no effect)
Outline: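 Live HEK293 cells with a modified cyclic nucleotide-gated (CNG) channel report intracellular cAMP via membrane-potential dye fluorescence (ex 535/em 590 nm). Endogenous PDE-IV was targeted. Compounds were tested at up to 22.9 uM final; RO 20-1724 100 uM served as control.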

[9] = target: Ubiquitin carboxyl-terminal hydrolase 1 (Homo sapiens) (UniProt O94782); assay: Inhibitors of USP1/UAF1: Pilot qHTS (AID 504865; active = well fitted curve in the direction sought with a large enough effect; an effect the other way counts as inactive or inconclusive; note: nearly all actives have a fitted effect of over 35% in size; note: potency is the fitted concentration of half-maximal effect)
Outline: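 Deubiquitinase activity followed as kinetic rhodamine fluorescence release from 150 nM Ub-Rho. 1 nM USP1/UAF1 with compound, after 15 min room-temperature preincubation, in HEPES pH 7.8 buffer containing TCEP, EDTA, BSA and Tween-20.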

[10] = target: Cytochrome P450 1A2 (Homo sapiens) (UniProt P05177); assay: p450-cyp1a2 (AID 410; calls by dose curve;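 note: -100% = full effect of reference inhibitor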)
Outline: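 20nM CYP1A2 with 100uM Luciferin-ME (at Km) in 100mM KPO4; compound preincubated 10 min, NADPH regeneration added, 60 min at room temperature. Luciferin quantified by luminescence after detection reagent; normalized to 57 uM furafylline.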

[11] = target: ATP-dependent 6-phosphofructokinase (Trypanosoma brucei brucei) (UniProt O15648); assay: qHTS Assay to Find Inhibitors of T. brucei phosphofructokinase: hit validation (AID 492961; active = well fitted curve in the direction sought with a large enough effect; an effect the other way counts as inactive or inconclusive; note: % is set by controls: 0 for no effect and ±100 for the full control effect)
Outline: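 Luminescence from ADP-Glo reports ADP generated as T. brucei PFK (1.25 nM) phosphorylates 0.5 mM fructose-6-phosphate using 0.1 mM ATP. Reactions ran 45 min at room temperature, pH 8.0.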

[12] = target: Luciferin 4-monooxygenase (Photinus pyralis) (UniProt P08659); assay: Biochemical firefly luciferase enzyme assay for NPC (AID 624030; active = well fitted curve in the direction sought with a large enough effect; an effect the other way counts as inactive or inconclusive;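 note: purified P. pyralis luciferase at 10 nM with luciferin and ATP substrate; 0% = DMSO and -100% = full luciferase inhibition by PTC124 control; nearly all actives have a fitted effect of over 70% in size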)
Outline: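 Purified P. pyralis luciferase at 10 nM in 50 mM Tris Acetate (final), luminescence read within 5 minutes of enzyme addition to compounds. Activity normalised to PTC124 versus DMSO; concentration-response curves classed by r2, magnitude and activity.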

[13] = qHTS profiling for inhibitors of Plasmodium falciparum proliferation (AID 504749; active = well fitted curve in the direction sought with a large enough effect; an effect the other way counts as inactive or inconclusive;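 note: 0% = DMSO vehicle and full inhibition = artemisinin control; nearly all actives have a fitted effect of over 60% in size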); conditions: P. falciparum in erythrocytes, SYBR Green DNA, 72 h
Outline: (§1)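 P. falciparum-infected erythrocytes (0.3% parasitemia, 2.5% hematocrit) incubated with compound 72 h at 37 C, 5% CO2. Parasite DNA detected by SYBR Green after lysis, overnight at room temperature; normalised to 0.29 uM artemisinin and DMSO.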

AS120 = assay: as above; conditions: P. falciparum in erythrocytes, SYBR Green DNA, 72 h; series mostly up to 28.7 µM
Outline: as §1

ATS189 = assay: as above; conditions: P. falciparum in erythrocytes, SYBR Green DNA, 72 h; series mostly up to 28.7 µM
Outline: as §1

DFO2036 = assay: as above; conditions: P. falciparum in erythrocytes, SYBR Green DNA, 72 h; series mostly up to 28.7 µM
Outline: as §1

[14] = target: Cytochrome P450 3A4 (Homo sapiens) (UniProt P08684); assay: qHTS Assay for Inhibitors and Substrates of Cytochrome P450 3A4 (AID 884; active = well fitted curve in the direction sought with a large enough effect; an effect the other way counts as inactive or inconclusive; note: potency is the fitted concentration of half-maximal effect; nearly all actives have a fitted effect of over 50% in size)
Outline: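 20 nM human CYP3A4 with 25 uM Luciferin-PPXE (at KM) in 200 mM KPO4, preincubated 10 min with compound; NADPH regeneration started a 60 min RT reaction. Luciferin detected by luminescence, normalized to 57 uM ketoconazole as full inhibition.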

[15] = target: Cytochrome P450 3A4 (Homo sapiens) (UniProt P08684); assay: qHTS Assay for Activators of Cytochrome P450 3A4 (AID 885; active = well fitted curve in the direction sought with a large enough effect; an effect the other way counts as inactive or inconclusive; note: nearly all actives have a fitted effect of over 65% in size)
Outline: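 Quantitative HTS format: compounds preincubated with 20nM human CYP3A4 and Luciferin-PPXE substrate at KM, reaction started by NADPH regeneration, stopped after 60 min, luciferase luminescence read 20 min later.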

[16] = measured here: cell count channel max response
[17] = measured here: lipid channel max response
[18] = at 28.7 µM (top of the series), parasite line A
[19] = at 28.7 µM (top of the series), parasite line B

Glucocorticoid receptor (Homo sapiens), sequence (P04150 whole entry, looked up, the tested form may be a part): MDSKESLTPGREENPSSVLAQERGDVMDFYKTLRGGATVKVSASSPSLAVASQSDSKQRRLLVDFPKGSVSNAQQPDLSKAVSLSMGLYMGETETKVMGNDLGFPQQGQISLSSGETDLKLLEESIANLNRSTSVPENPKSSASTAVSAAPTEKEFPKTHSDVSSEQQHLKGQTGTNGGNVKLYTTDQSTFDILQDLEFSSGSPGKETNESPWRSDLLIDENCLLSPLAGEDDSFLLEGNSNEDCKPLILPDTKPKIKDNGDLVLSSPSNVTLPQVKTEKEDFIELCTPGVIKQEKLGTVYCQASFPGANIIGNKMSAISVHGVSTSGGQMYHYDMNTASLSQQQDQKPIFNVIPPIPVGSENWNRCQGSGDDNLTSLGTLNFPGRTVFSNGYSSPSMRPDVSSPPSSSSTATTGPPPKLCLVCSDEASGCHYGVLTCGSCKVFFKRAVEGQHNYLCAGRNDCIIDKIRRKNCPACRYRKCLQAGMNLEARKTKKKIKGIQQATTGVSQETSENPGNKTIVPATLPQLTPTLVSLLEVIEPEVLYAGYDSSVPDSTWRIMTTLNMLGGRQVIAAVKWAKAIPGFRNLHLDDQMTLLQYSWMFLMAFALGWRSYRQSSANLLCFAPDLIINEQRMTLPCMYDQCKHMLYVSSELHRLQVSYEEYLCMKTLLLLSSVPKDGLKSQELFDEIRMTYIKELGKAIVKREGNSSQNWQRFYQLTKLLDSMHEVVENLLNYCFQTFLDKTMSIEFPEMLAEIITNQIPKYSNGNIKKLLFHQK
3',5'-cyclic-AMP phosphodiesterase 4B (Homo sapiens), sequence (Q07343 whole entry, looked up): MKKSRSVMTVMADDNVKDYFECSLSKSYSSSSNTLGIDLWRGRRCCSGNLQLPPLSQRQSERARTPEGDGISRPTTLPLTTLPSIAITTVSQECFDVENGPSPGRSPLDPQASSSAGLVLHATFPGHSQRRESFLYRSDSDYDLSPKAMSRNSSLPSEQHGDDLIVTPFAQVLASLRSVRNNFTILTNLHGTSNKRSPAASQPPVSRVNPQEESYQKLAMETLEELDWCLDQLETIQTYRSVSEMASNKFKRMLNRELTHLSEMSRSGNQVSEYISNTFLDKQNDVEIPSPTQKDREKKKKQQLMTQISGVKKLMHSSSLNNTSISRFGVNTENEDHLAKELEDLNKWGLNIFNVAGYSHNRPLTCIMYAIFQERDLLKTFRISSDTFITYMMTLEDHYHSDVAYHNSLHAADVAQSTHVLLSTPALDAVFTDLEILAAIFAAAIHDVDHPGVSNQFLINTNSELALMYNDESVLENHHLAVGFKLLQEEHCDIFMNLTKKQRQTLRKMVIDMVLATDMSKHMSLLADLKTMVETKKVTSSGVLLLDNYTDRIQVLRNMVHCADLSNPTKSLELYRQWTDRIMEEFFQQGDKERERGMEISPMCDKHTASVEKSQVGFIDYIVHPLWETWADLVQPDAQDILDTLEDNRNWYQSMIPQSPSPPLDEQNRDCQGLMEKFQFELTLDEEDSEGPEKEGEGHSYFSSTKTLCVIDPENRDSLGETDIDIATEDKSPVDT
Cytochrome P450 1A2 (Homo sapiens), sequence (P05177 whole entry, looked up): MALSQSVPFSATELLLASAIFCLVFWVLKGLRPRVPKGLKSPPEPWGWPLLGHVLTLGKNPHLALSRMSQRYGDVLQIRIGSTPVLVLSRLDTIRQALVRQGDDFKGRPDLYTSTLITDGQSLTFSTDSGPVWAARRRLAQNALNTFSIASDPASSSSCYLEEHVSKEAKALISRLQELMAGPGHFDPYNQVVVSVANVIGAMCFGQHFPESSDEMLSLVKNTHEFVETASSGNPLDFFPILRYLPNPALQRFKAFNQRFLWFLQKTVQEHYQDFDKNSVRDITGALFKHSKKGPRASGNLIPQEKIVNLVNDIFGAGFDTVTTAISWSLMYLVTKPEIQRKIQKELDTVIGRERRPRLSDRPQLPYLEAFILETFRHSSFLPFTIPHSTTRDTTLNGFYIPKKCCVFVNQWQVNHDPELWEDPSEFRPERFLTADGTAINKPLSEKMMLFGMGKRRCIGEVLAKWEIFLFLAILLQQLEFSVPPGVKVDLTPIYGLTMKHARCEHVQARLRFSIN
ATP-dependent 6-phosphofructokinase (Trypanosoma brucei brucei), sequence (O15648 whole entry, looked up): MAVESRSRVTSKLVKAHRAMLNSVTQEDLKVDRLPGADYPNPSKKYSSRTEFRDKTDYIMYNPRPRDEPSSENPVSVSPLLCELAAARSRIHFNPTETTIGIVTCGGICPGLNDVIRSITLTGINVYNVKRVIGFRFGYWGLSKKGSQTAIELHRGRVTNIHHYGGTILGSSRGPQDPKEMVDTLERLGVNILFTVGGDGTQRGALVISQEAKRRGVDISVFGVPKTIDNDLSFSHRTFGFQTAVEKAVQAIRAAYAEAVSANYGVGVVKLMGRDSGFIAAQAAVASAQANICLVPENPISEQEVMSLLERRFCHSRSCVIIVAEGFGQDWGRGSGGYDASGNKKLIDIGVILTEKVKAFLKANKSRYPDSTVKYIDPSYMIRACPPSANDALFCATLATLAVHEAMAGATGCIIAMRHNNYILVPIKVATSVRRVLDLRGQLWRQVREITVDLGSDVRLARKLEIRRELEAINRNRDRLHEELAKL
Cytochrome P450 3A4 (Homo sapiens), sequence (P08684 whole entry, looked up): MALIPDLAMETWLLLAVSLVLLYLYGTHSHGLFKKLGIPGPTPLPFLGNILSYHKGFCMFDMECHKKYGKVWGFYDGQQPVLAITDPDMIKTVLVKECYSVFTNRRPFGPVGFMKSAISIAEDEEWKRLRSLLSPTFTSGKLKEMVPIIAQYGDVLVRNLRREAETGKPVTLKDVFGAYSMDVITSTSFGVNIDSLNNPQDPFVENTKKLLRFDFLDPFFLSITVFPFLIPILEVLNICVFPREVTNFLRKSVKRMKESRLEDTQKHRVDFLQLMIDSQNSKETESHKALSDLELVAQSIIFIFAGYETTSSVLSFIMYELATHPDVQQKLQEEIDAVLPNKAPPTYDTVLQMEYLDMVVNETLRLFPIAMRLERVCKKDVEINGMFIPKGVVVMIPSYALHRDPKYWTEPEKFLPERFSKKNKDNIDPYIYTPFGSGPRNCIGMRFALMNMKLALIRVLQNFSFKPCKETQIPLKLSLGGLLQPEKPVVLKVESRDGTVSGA
Luciferin 4-monooxygenase (Photinus pyralis), sequence (P08659 whole entry, looked up): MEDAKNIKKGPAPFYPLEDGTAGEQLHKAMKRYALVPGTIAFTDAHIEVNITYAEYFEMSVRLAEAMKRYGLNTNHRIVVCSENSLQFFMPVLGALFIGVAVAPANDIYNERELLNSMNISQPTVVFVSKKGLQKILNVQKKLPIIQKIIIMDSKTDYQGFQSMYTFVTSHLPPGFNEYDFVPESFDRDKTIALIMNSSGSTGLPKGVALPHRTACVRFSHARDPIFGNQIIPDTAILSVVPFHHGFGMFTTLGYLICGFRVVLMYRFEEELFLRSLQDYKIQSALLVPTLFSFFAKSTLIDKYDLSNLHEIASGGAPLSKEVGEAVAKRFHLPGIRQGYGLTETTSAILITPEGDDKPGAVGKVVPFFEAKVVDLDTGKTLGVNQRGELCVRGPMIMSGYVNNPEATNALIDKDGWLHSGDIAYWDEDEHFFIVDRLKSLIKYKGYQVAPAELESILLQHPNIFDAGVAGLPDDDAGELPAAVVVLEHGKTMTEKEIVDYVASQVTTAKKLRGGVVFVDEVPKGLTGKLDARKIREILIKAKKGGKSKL
Ubiquitin carboxyl-terminal hydrolase 1 (Homo sapiens), sequence (O94782 whole entry, looked up): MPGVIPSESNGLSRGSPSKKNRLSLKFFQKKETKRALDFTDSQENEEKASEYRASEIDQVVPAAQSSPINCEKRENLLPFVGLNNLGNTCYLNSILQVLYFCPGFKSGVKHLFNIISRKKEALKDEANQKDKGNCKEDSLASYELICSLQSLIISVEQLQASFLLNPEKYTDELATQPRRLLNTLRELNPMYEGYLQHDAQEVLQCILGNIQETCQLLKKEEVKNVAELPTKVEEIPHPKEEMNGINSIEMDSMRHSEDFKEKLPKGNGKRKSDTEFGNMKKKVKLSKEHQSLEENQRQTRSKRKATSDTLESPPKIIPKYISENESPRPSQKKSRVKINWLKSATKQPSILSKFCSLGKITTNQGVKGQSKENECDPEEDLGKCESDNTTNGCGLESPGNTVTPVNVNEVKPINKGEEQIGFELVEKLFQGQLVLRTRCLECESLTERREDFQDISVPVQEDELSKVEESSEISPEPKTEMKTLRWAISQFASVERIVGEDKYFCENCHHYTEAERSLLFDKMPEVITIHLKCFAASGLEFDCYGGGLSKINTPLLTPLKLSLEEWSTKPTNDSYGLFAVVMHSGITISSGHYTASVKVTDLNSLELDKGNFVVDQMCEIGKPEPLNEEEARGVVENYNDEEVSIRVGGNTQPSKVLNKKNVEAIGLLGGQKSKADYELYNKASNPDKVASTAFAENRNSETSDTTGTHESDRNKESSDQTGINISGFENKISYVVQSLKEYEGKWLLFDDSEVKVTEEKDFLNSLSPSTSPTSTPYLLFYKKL

C#C[C@@]1(O)CC[C@@H]2[C@@H]3CCC4=CC(=O)CC[C@@]4(C)[C@H]3CC[C@]21C
active: Potency [4] 0.155 µM
-8.16%: max response [7, 16]
inactive: outcome [1] | activity change, negative = inhibition ([2]; at 17.2 µM (top of the series)) -15.1% | outcome [3] | Potency [5] > 20.6 µM | outcome [6] | activity change, negative = inhibition ([7]; at 25.7 µM (top of the series)) -1.74%
-11.2%: max response [7, 17]

O=C(NCNC(=O)N[C@H]1C(=O)NC(=O)N1CO)N[C@H]1C(=O)NC(=O)N1CO
-9.3%: max response [7, 16]
-8.35%: max response [7, 17]
inactive: outcome [1] | activity change, negative = inhibition ([2]; at 17.2 µM (top of the series)) -14% | outcome [3] | Potency [4] > 20.6 µM | Potency [5] > 20.6 µM | outcome [6] | Potency [8] | activity change, negative = inhibition ([7]; at 25.7 µM (top of the series)) -1.29% | Potency [9]

CC(C)N(CC[C@@](C(N)=O)(c1ccccc1)c1ccccn1)C(C)C
-13.9%: max response [7, 16]
inactive: outcome [1] | Potency [10] | outcome [3] | outcome [6] | activity change, negative = inhibition ([7]; at 25.7 µM (top of the series)) 0.14% | Potency [11] | Potency [9] | Potency [12] | activity, negative = inhibition [13, 18] 9.42% | activity, negative = inhibition [13, 19] 2.7% | Potency (AS120) | Potency (ATS189) | Potency (DFO2036)
-14.1%: max response [7, 17]

CN(C)[C@@H]1C(=O)C(C(N)=O)=C(O)[C@]2(O)C(=O)C3=C(O)c4c(O)cccc4[C@@](C)(O)[C@H]3[C@H](O)[C@@H]12
inactive: outcome [1] | Potency [10] | outcome [3] | outcome [6] | activity change, negative = inhibition ([7]; at 25.7 µM (top of the series)) -0.12%
-12.1%: max response [7, 16]
-10.8%: max response [7, 17]
active: Potency [9] 31.6 µM

COc1cc(N)c(Cl)cc1C(=O)N[C@@H]1CN2CCC1CC2
inactive: Potency [10] | Potency [4] > 46 µM | Potency [5] > 46 µM | Potency [8] | activity change, negative = inhibition ([7]; at 57.5 µM (top of the series)) 7.47% | Potency [11] | Potency [12] | activity, negative = inhibition [13, 18] -0.396% | activity, negative = inhibition [13, 19] 5.5% | Potency (AS120) | Potency (ATS189) | Potency (DFO2036)
7.11%: max response [7, 17]
3.73%: max response [7, 16]

CC[C@H]1C(=O)OC[C@H]1Cc1cncn1C
-8.31%: max response [7, 16]
inactive: outcome [1] | activity change, negative = inhibition ([2]; at 38 µM (top of the series)) 27.4% and 31.8% | outcome [3] | Potency [15] | activity change, negative = inhibition ([7]; at 25.7 µM (top of the series)) 0.358% | Potency [9]
active: Potency [14] 3.16 µM
-6.45%: max response [7, 17]

CCN[C@]1(c2cccs2)CCCCC1=O
-12.8%: max response [7, 17]
-13.4%: max response [7, 16]
inactive: outcome [1] | activity change, negative = inhibition ([2]; at 17.2 µM (top of the series)) -19.9% | outcome [3] | Potency [4] > 20.6 µM | Potency [5] > 20.6 µM | outcome [6] | Potency [8] | activity change, negative = inhibition ([7]; at 25.7 µM (top of the series)) 0.601% | Potency [11] | Potency [12] | activity, negative = inhibition ([13]; at 12.8 µM (top of the series), parasite line A) -1.5% | activity, negative = inhibition ([13]; at 12.8 µM (top of the series), parasite line B) -1.41% | Potency (AS120) | Potency (ATS189) | Potency (DFO2036)

Reference: PubChem BioAssay (NCATS)
